High-throughput results (PubChem BioAssay)
TSG101-PTAP inh = qHTS Assay for Iinhibitors of HIV-1 Budding by Blocking the Interaction of PTAP/TSG101; Tumor susceptibility gene 101 protein (Homo sapiens), Q99816; Fluorescence polarization, FITC-PTAP peptide / Tsg101 binding; Potency, µM (top dose mostly 115 µM), most hits filed as inhibitors; 340,000 tested, under 10 active; active = well fitted inhibition curve with a large enough effect in the main read-out, with a control signal flat, not every such curve was filed as active; inconclusive = small, poorly fitted or top-dose-only effect, or effect the other way, or a change in a side signal; inactive = no such curve, though single readings can be large or run the other way
Target sequence (Q99816 whole entry, looked up): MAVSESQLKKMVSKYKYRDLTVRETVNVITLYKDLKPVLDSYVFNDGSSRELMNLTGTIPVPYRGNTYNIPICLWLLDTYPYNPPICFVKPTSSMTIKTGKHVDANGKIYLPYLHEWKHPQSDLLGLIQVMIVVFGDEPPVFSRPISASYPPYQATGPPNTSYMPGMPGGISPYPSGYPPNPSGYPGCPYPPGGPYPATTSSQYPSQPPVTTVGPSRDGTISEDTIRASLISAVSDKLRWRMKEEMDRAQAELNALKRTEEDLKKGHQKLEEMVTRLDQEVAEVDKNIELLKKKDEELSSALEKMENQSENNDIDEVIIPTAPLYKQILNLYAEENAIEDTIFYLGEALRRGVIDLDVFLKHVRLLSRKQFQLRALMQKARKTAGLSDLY
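FP read-out: FITC-PTAP peptide, 50 nM final, binding Tsg101 binding domain, 10 uM final; 20 min, r.t.; 10 mM HEPES pH 7.5, 0.15 M NaCl, 0.01% Tween 20, 3 mM EDTA, 0.1 mM TCEP.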
KB-3-1 cytotox = qHTS assay for MDR1-selective chemotherapeutics: Primary screen using the parental adenocarcinoma cell KB-3-1 | Potency, µM (titrated, usually from 46.1 µM), actives largely listed as cytotoxic | AID 1347075, 2019 | KB-3-1 viability, CellTiter-Glo ATP luminescence, 72 h | 1.4% of 400,000 active; note: nearly all actives have a fitted effect of over 60% in size
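KB-3-1 parental drug-naive adenocarcinoma cells in DMEM/10% FBS, incubated 72 h at 37 C with pin-transferred compounds across a concentration series. Viability by CellTiter-Glo luminescence; concentration-response curves fitted after normalization.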
KB-V1 MDR tox = qHTS assay for MDR1-selective chemotherapeutics: Primary screen using the drug-selected MDR subline cells KB-V1 | KB-V1 MDR cells viability, CellTiter-Glo, 72 h | 3.4% of 400,000 active | Potency, µM (highest dose often 46.1 µM), hits mostly cytotoxic; note: nearly all actives have a fitted effect of over 60% in size
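Compound-treated KB-V1 multidrug-resistant cells, 72 h, 37 degrees C; viability by CellTiter-Glo. Fitted qHTS curves give the values.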
SW480 rereplic = A quantitative high throughput screen for small molecules that induce DNA re-replication in SW480 colon adenocarcinoma cells; SW480 DNA re-replication, Hoechst DNA content imaging, 48 h; Potency, µM (top dose mostly 46.1 µM), usual class: activators; 1.8% of 340,000 active; AID 624297, 2012; note: nearly all actives have a fitted effect of over 55% in size
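Hoechst fluorescence of nuclei (405 nm excitation, 500-530 nm emission) measured by plate-scanning imager after 48 hr compound exposure at 37 C; re-replication scored as increased number of nuclei with elevated intensity.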
PINK1 modulator = A Quantitative High throughput Screen to Identify Chemical Modulators of PINK1 Expression. Potency, µM (top dose mostly 76.6 µM), hits mostly activators. PINK1 immunofluorescence, high-content cytometry, 24 h. 0.2% of 410,000 active. AID 624263, 2012; active = well fitted activation curve with a large enough effect; inconclusive = small, poorly fitted or top-dose-only effect; cell line not stated here; note: nearly all actives have a fitted effect of over 65% in size
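Fluorescence from anti-PINK1 antibody, together with nuclear and cell stains, was scanned on a laser-scanning cytometer. Before staining, stable-line cells were incubated 24 hours with compounds at 5 concentrations; primary antibody 12 h at 10 degrees C.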
MCF10A rereplic = A quantitative high throughput screen for small molecules that induce DNA re-replication in MCF 10a normal breast cells | MCF 10A DNA re-replication, Hoechst nuclear intensity, 48 h | Potency, µM (highest dose often 46.1 µM), hits mostly activators | 2.9% of 350,000 active | AID 624296, 2012; note: nearly all actives have a fitted effect of over 50% in size
Numbers stand for hits; . = inactive; ? = inconclusive; / = no result shown; [ ] = dose if it differs, or a comment. Only some compounds are listed: those with a hit (about 6.8% of all), similar ones and a draw of the others. Unless noted, calls come from the whole dose curve; as a rule, active = well fitted curve in the direction sought with a large enough effect; inconclusive = small, poorly fitted or top-dose-only effect, or another doubt; inactive = no such curve, though single readings can be large; an effect the other way counts as inactive or inconclusive.

SMILES	TSG101-PTAP inh	KB-3-1 cytotox	KB-V1 MDR tox	SW480 rereplic	PINK1 modulator	MCF10A rereplic
CC(=O)N1CCN(c2cc(N3CCc4ccccc4C3)c(F)cc2[N+](=O)[O-])CC1	/	.	18µM	.	.	?
Cc1c2cnn(CC(=O)NC(C)C)c(=O)c2c(C)n1Cc1ccccc1Cl	/	.	.	/	.	/
CCOC(=O)N1CCN(C(=O)c2cn(CC)c3ccc(S(=O)(=O)N4CC(C)CC(C)C4)cc3c2=O)CC1 (stereo not drawn)	.	.	.	.	.	2.3µM
Cc1cc(-c2csc(Nc3ccccn3)n2)ccc1F	.	.	.	.[9.22 µM]	?	?
Nn1c(-c2ccc(F)cc2)nc2ccccc2c1=O	.	.	.	.	.	?
Cc1ccc2nc(-c3cccc(-c4cccc(Cl)c4)c3)c(NCc3ccccc3)n2c1	.	.	?	.[9.22 µM]	?	7.31µM
COc1ccc(CN(C)Cc2cc(=O)oc3cc(C)c(C(C)C)cc23)cc1OC	.	?	?	?	.	?
Fc1ccc([C@@H]2Nc3ccccc3[C@@H]3C=CC[C@@H]32)cc1	/	.	.	/	.	/
O=C1c2ccc(Oc3cccc([N+](=O)[O-])c3)cc2C(=O)N1c1ccccn1	.	.	.	.	.	.
CC(=O)c1ccc(N2CCN(c3ncnc4c3c(-c3ccccc3)cn4-c3ccc(C)c(Cl)c3)CC2)cc1	/	/	/	/	.	/
COc1ccc(/C=N/NC(=O)c2ccoc2C)cc1COc1c(C)cccc1C	.	?	?	?	.	7.08µM
CCOc1cc(CNc2ccc3c(c2)OCCO3)cc(Br)c1OCC	.	5.2µM	2.6µM	5.8µM	.	2.6µM
O=C(COc1ccc2ccccc2c1Br)NC(=S)Nc1cccc(CO)c1	.	.	.	2.9µM	.	?
CC(=O)c1ccc(N2CCN(C(=O)NCc3noc4ccc(C)cc34)CC2)cc1	/	.	?	/	.	/
CCOc1ccc(Br)cc1S(=O)(=O)Nc1ccc(C(=O)OCC(=O)N(C)c2ccccc2)cc1	.	.	.	.	.	.
CCOc1ccc(-c2nnn(CC(=O)NCc3ccccc3)n2)cc1	.	6.5µM	?	?	.	?
O=C(Nc1ccc(-c2cn3cccnc3n2)cc1)c1ccccc1F	/	/	/	/	.	/
CCOC(=O)Cc1csc(NC(=O)Nc2cccc(Cl)c2)n1	.	.	15µM	.	.	.
CCOC(=O)c1c2ccc(OCC(=O)NN)cc2n2ccccc12	.	?	.	.	.	16µM
Cc1ccc(C(CC(=O)Nc2cc(C)cc(C)c2)N2Cc3ccccc3C2=O)cc1 (stereo not drawn)	/	.	?	/	.	/
CCOC(=O)CC(=O)CSc1nc2ccc(C)cc2cc1C#N	?	.	.	.	.	23µM
C#C[C@]1(O)CC[C@H]2[C@@H]3CCC4=C(CCC(=O)C4)[C@H]3CC[C@@]21C	.	?	15µM	.	.	.
O=C(Nc1ccc2oc(=O)ccc2c1)c1ccc(-c2ccccc2[N+](=O)[O-])o1	.	.	.	?	.	11.6µM
CCNc1nc(N)c(C(=O)c2ccc(Cl)s2)s1	.	?	?	?	.	0.92µM
Cc1cc(N2CCCC2)nc2ccc(NC(=S)NCCCN3CCC(C)CC3)cc12	.	.	?	?	.	18.4µM
SMILES	TSG101-PTAP inh	KB-3-1 cytotox	KB-V1 MDR tox	SW480 rereplic	PINK1 modulator	MCF10A rereplic
CCn1c(/C=C/c2cc(Br)ccc2O)nc2ccccc2c1=O	.	?	.	?	.	16µM
COc1ccccc1S(=O)(=O)Cc1ccc(C(=O)N2CCN(c3cc(Cl)ccc3C)CC2)o1	/	?	18µM	/	.	/
O=C(Nc1ccn(Cc2ccc(Cl)cc2)n1)c1ccc2c(c1)OCO2	.	.	.	.	.	.
Cc1cc(C)cc(NS(=O)(=O)c2ccc3[nH]cc(C(=O)NCc4ccco4)c(=O)c3c2)c1	.	7.3µM	.	.	.	.
ClC(Cl)(Cl)c1nc(N/N=C/c2ccncc2)c2ccccc2n1	.	.	.	.	.	.
COC(=O)c1sc(-c2ccccc2)cc1NC(=O)Nc1ccc(F)cc1	/	.	.	/	.	/
CCC1CN(Cc2cccn2-c2ccccn2)Cc2cc(OC)ccc2O1 (stereo not drawn)	/	/	/	/	.	/
COc1ccc(NC(=S)Nc2ccc3nsnc3c2)cc1	.	.	18µM	.	.	.
Cc1ccc(C(=O)N/C(=C\c2cccs2)C(=O)NC2CCCCC2)cc1	.	.	18µM	.	.	.
COc1cccc(/C=N/Nc2ncnc3c2ncn3Cc2ccccc2)c1O	.	?	0.52µM	?	.	?
Cc1cccc(NC(=O)CSc2ncnc3nc[nH]c23)c1C	.	.	.	?	.	23µM
O=C(NCCC1CCCCN1S(=O)(=O)c1ccc(F)cc1)C(=O)NCCN1CCOCC1 (stereo not drawn)	.	.	.	.	.	.
Nc1ccc2c(c1)C(=O)N(c1cccc3ccccc13)C2=O	.	.	.	.	.	.
Cc1cc(F)ccc1S(=O)(=O)N1CCCCC1CCNC(=O)C(=O)NCCN1CCOCC1 (stereo not drawn)	.	.	16µM	.	.	.
COc1ccc(-c2ccc(CCC(=O)O)n2CC(=O)Nc2cccc(C(F)(F)F)c2)cc1	/	.	.	/	.	/
CC(C)c1ccc(S(=O)(=O)Nc2cc3c(cc2NCc2ccccc2)n(C)c(=O)n3C)cc1	/	23µM	?	/	.	/
Cc1ccc(C(=O)N2CCN(c3ccccc3)CC2)cc1NC(=O)c1nsc2ccccc12	/	.	.	/	.	/
COc1ccc(CNC(=O)c2ccc(CSc3nc4ccncc4n3Cc3ccccc3F)cc2)cc1	/	.	.	/	.	/
Cn1cc(C(=O)NCc2cccs2)c(=O)c2cc(S(=O)(=O)N3CCCC3)ccc21	.	.	21µM	.	?	.
CSc1cccc(NC(=O)Cn2c3ncccc3c(=O)n2-c2ccc(C)cc2)c1	/	.	.	/	.	/
O=C(NCCc1ccccc1)c1ccc(CSc2nc3ccncc3n2Cc2ccc(F)cc2)cc1	/	.	.	/	.	/
O=C(Nc1ccccc1N1CCN(C(=O)c2ccccc2)CC1)c1ccc(Cl)cc1	.	.	.	?	.	.
Cc1cccc(N2CCN(C(=O)NCc3ccc(Cl)cc3)CC2)c1	.	23µM	8.2µM	?	.	?
